# From PubChem BioAssay AID862 (The Scripps Research Institute Molecular Screening Center, 2007)
# Among all 190,000 compounds or so, about 1,700 (0.89%) were called active. This is one part of a sample in which actives are shown more often than they occur. Values without a mark were called inactive.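 How the source made its calls: active means inhibition above the mean inhibition across all screened compounds plus 3 SD (cut at about 44% in these data); inactive means the rest.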
# Assay: IL-6 driven STAT3 reporter inhibitors, primary screen, U3A cells, luciferase, luminescence, MLSCN library (AID 862);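 further: 0% = DMSO only wells and 100% = 100 µM nifuroxazide control wells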
# Details: IL-6 STAT3-luciferase reporter, at 5.5 µM, stronger effect = higher value, host cell line lacks STAT1
row,Compound,inhibition
1,Cn1cccc1-c1nc2ccccc2n1C,16.4%
2,O=C(O)CCC(=O)Nc1nc2ccc([N+](=O)[O-])cc2s1,13.9%
3,COc1cc(/C=N/NC(=O)c2ccccc2)ccc1OS(=O)(=O)c1ccccc1,1.7%
4,c1ccc(-c2cc(N3CCCCC3)c3ccccc3n2)cc1,9.3%
5,O=C(NCCc1ccccc1)c1ccc(OCCOc2ccccc2)cc1,-1.4%
6,Cc1nc2ccccc2cc1O,-75.4%
7,CCOc1cc(/C=C(/C#N)c2ccc(Cl)cc2)cc(Cl)c1OCC(=O)O,63.3% (active)
8,Cc1ccc(NC(=O)NNC(=O)c2sccc2-n2cccc2)cc1,-2.5%
9,CCOC(=O)CNC(=O)CSc1ccc2nnc(-c3cccnc3)n2n1,-10.3%
10,CCCCCC(=O)Nc1ccc2oc(-c3ccncc3)nc2c1,21.8%
11,CCOC(=O)/C(=N\Nc1ccccc1Cl)N(C)C1CCS(=O)(=O)C1 (stereo unspecified),5.4%
12,Cc1ccc(-c2nc3ccccc3[nH]2)cc1N,-19.1%
13,CCCC(c1nnnn1C(C)(C)C)N1CCN(Cc2ccccc2)CC1 (stereo unspecified),-0.6%
14,Cc1ccccc1CN(c1ccc(C(=O)NCC2CCCO2)cc1)S(C)(=O)=O (stereo unspecified),1%
15,Cc1ccc2nc(-c3ccc(NC(=O)c4cccnc4)cc3)oc2c1,67.9% (active)
16,COc1ccc(-c2csc(Nc3ccccn3)n2)cc1,51.5% (active)
17,CCOC(=O)CNC(=O)/C(=C\c1ccc(F)cc1)NC(=O)c1ccccc1,1.9%
18,Cc1ccc(Cl)cc1NC(=O)C1CCN(S(C)(=O)=O)CC1,-0.1%
19,Cc1ccnc(NC(=O)C(C)N2C(=O)c3ccccc3C2=O)c1 (stereo unspecified),1.4%
20,O=C(Nc1nc2ccccc2s1)c1ccc2c(c1)OCO2,61.3% (active)
21,COc1ccc(C(=O)Nc2ccccc2C(=O)N/N=C/c2ccc(O)c(OC)c2)cc1,106% (active)
22,Cc1ccsc1C(=O)OCC(=O)c1cc(C)n(CC2CCCO2)c1C (stereo unspecified),95.8% (active)
23,OCCCC1CCCCN1Cc1nc(Cc2ccccc2Cl)no1 (stereo unspecified),4.3%
24,CC1(C)C2CC=C(/C=N/NC(=O)c3ccc(Cl)cc3)C1C2 (stereo unspecified),-5.9%
25,COc1ccc(N=Cc2c(O)[nH]c3ccccc23)cc1OC,40.4%
26,CC(C)OCCCNc1ncnc2c1[nH]c1ccc(F)cc12,80.4% (active)

row,Compound,inhibition
1,Cc1ccc(CNC(=O)c2cccnc2Cl)cc1,3.5%
2,CCOCCCNCc1ccc(OCc2ccc(F)cc2)c(OC)c1,5.2%
3,CC1CCN(c2ccc(C(=O)Nc3nnc(C4CC4)s3)cc2[N+](=O)[O-])CC1,-3%
4,CCC(=O)/C=C1\Sc2ccccc2N1CC,20.7%
5,Cc1cc(C2=NNC(=Nc3ccc(S(=O)(=O)N4CCOCC4)cc3)SC2)c(C)n1CC1CCCO1 (stereo unspecified),-0.3%
6,Cc1cc(C(=O)COc2ccccc2[N+](=O)[O-])c(C)n1-c1cccc(S(=O)(=O)N2CCOCC2)c1,-4.1%
7,CCOC(=O)CNc1nc2ccccc2n2c(C)nnc12,24.4%
8,Cc1nc(CNS(=O)(=O)c2ccc(Oc3ccccc3)cc2)cs1,54% (active)
9,COc1ccc(-c2cn3ccsc3n2)cc1,28.9%
10,CCOc1cc(NC(=O)c2ccccn2)c(OCC)cc1NC(=O)c1ccc(OC)cc1,13.8%
11,CCS(=O)(=O)Nc1ccc(C2=NN(C(C)=O)C(c3cccs3)C2)cc1 (stereo unspecified),6.9%
12,COc1ccc(-n2ncc3c(N4CCc5ccccc54)ncnc32)cc1,2.3%
13,Cc1cccc(C(=O)Nc2ccccc2C(=O)NCc2cccnc2)c1,10.3%
14,Cc1ccc2cc3cc(C(=O)N4CCCCCC4)oc3nc2c1,48.7% (active)
15,COC(=O)COc1ccc(S(=O)(=O)Nc2ccc(NC(C)=O)cc2)cc1,-2%
16,c1c2c(cc3sc(N4CCCCC4)nc13)OCCO2,89.7% (active)
17,Cc1csc(NC(=O)Nc2ccccc2[N+](=O)[O-])n1,-24.9%
18,Cc1noc(C)c1COc1cccc(C(=O)Nc2cccnc2)c1,14.6%
19,O=C(CSc1nc2[nH]ncc2c(=O)n1-c1ccccc1)N1CCCc2ccccc21,-21.2%
20,O=C(c1ccc(F)cc1)c1cn(Cc2ccc(F)cc2)c2cc3c(cc2c1=O)OCCO3,4.1%
21,O=C(Nc1ccc2cn[nH]c2c1)c1ccc(S(=O)(=O)N2CCOCC2)cc1,-32.5%
22,Cn1c(SCC(=O)Nc2ccc(Br)cc2F)nnc1-c1ccco1,7.9%
23,Cn1ccc(=NC=C(C#N)C#N)c2ccccc21,1.3%
24,O=C(Nc1ccc(Cl)cn1)c1ccc2c(c1)OCCO2,70.2% (active)
25,FC(F)(F)c1cccc(Nc2ncnc3ccccc23)c1,16.5%
26,Cn1cc([N+](=O)[O-])c(C(=O)Nc2ccc3c(c2)OCCO3)n1,51.3% (active)

row,Compound,inhibition
1,COC(=O)NC1(C(F)(F)F)NC(=O)N(C2CCCCC2)C1=O (stereo unspecified),7.4%
2,O=C1CCCN1CCCNc1ncnc2c1[nH]c1ccccc12,-56.6%
3,O=C(Oc1ccccc1)c1ccc2nccnc2c1,2.6%
4,CCCCSc1nnc(-c2ccc(C)cc2)o1,28.9%
5,CC(C)(C)c1ccc(Oc2ccc(N)cc2)cc1,76.2% (active)
6,S=c1[nH]nc(Nc2ccccc2)s1,12%
7,Cn1c(SCC(=O)N2CCCc3ccccc32)nc2ccccc2c1=O,62.3% (active)
8,COc1ccc(C(=O)Nc2ccc(-n3nncc3C(C)(C)C)cc2)cc1,-0.3%
9,c1ccc(-n2ncc3c(N4CCCC4)ncnc32)cc1,46.7% (active)
10,O=[N+]([O-])c1cc(S(=O)(=O)N2CCCC2)ccc1NN=C1CCCC1,8.3%
11,Cc1cccc(C)c1NC(=O)C1(N(C(=O)c2ccccn2)c2ccc(O)cc2)CCCCC1,0.2%
12,CC1CCCN(S(=O)(=O)c2ccc(N(C(=O)c3cnccn3)C(C(=O)NC3CCCCC3)c3cccs3)cc2)C1 (stereo unspecified),5.3%
13,CC1CCCCC1NC(=O)CO/N=C/c1ccc(OC(F)F)cc1 (stereo unspecified),-1.1%
14,Oc1ccccc1C=NC1CCCCC1N=Cc1ccccc1O (stereo unspecified),5.7%
15,CC(C)(C)NCCCOc1ccc(Cl)cc1C(C)(C)C,-0.4%
16,O=C(Nc1ccccc1Cc1ccccc1)c1ccc2c(c1)SC1=NS(=O)(=O)CCN12,-8.5%
17,CC(C)Oc1ccc(CCc2nnc(SCC(=O)O)n2-c2ccccc2)cc1,13.3%
18,CCCCC(O)(CCCC)C(=O)NN(C(=O)CCl)c1ccccc1,2.7%
19,O=C1N/C(=C/c2cccs2)C(=O)N1Cc1ccc(F)cc1,-0.7%
20,COc1ccc(Cn2c(=O)sc3ccccc32)cc1OC,51.6% (active)
21,C=CCNc1scc(-c2ccccc2)[n+]1CC=C,4.7%
22,O=C(O)c1ccc(N/N=C/c2cn(-c3ccccc3)nc2-c2cccs2)cc1,1%
23,COc1ccc(-n2ncc3c(N4CCCc5ccccc54)ncnc32)cc1,30.9%
24,CC(C)C[C@@H](N)c1nnc(SCC(=O)c2ccc(Cl)cc2)o1,53.4% (active)
25,COc1ccc(C(=O)Nc2ccc(S(=O)(=O)NC(C)C)cc2)cc1,-0.4%
26,Cc1noc(C)c1/C=N/Nc1ccc2ccccc2n1,-21.3%

row,Compound,inhibition
1,Cc1ccc(NC(=O)Cn2nc(C)c3ccccc3c2=O)c(C)c1,9.7%
2,COCCn1c(C)cc(C2=NNC(=Nc3ccc(F)cc3)SC2)c1C,-33.4%
3,CCc1c(C)nc2c(OC)cccc2c1Cl,3.4%
4,O=C(CCc1ccccc1)NCCc1cccs1,4.7%
5,CCOC(=O)C(=Cc1ccccc1OC)C(=O)OCC,9.9%
6,CCCN(CC(=O)Nc1ccc(C(N)=O)cc1)CC(=O)Nc1ccccc1C,3.9%
7,O=C(Nc1ccc2c(c1)OCCO2)c1ccncc1,-8.8%
8,O=C(O)c1ccc(N/N=C/c2ccc3ncccc3c2)cc1,69.5% (active)
9,c1ccc(Nc2nc(-c3ccncc3)cs2)nc1,9.9%
10,CC(C)(CNC(=O)c1ccc(Cl)c(S(=O)(=O)N2CCc3ccccc3C2)c1)N1CCOCC1,49.5% (active)
11,Cc1cccc(NC(=O)c2cc([N+](=O)[O-])ccc2N2CCN(C)CC2)c1,6.2%
12,CC(=O)NC(=S)NNC(=O)c1ccc(Br)cc1,-0.5%
13,CCc1ccc(CN(C)Cc2nc(Cc3ccccc3)no2)nc1,-2.9%
14,COc1ccc(C2=NOC(COC(=O)c3ccc4ccccc4n3)C2)cc1 (stereo unspecified),-2.7%
15,CCOc1ccc(C(CC(=O)O)n2cnnn2)cc1OC (stereo unspecified),17.4%
16,Cc1c(C(=O)O)nnn1-c1nonc1N,-8.4%
17,CCN1/C(=C\c2ccc3ccccc3[n+]2CC)Sc2cc(C)ccc21,84.8% (active)
18,O=C(Nc1ccn(Cc2ccc(F)cc2)n1)c1ccncc1,22.9%
19,Cc1cccc(C)c1NC(=O)Nc1ccccc1-n1ccnc1,4%
20,Cc1ccc(N2C(=O)SC(N(CC(=O)O)c3ccc(C)cc3)C2=O)cc1 (stereo unspecified),0.7%
21,CC(=O)Nc1ccc(C(=O)CSc2nnc(Cc3ccccc3)o2)cc1,0.2%
22,Cc1ccc(-c2nnc(-c3ccc(NC(=O)c4cccs4)cc3)o2)cc1,11.8%
23,Fc1ccc2[nH]c3c(N4CCSCC4)ncnc3c2c1,22.8%
